A selection: hits, their analogues and other compounds. The true share with any hit is near 8.7%.
BAZ2B block = BAZ2B (human) inhibition | 4.4% of 360,000 active | Potency, µM (doses to about 114 µM), for the others: at the highest dose activity change, negative = inhibition, actives largely listed as inhibitors | AlphaScreen BAZ2B-H3K14Ac peptide displacement | Q9UIF8; note: % is set by controls: 0 for no effect and ±100 for the full control effect; nearly all actives have a fitted effect of over 60% in size
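Protein-peptide AlphaScreen: BAZ2B 50 nM, b-H3K14Ac 50 nM, 1x PBS pH 7.4 + 0.01% Tween-20. Preincubation 30 min RT; cpd 30 min RT (top 110 uM); beads 20 min RT, light-protected.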
HP1b chromo inh = HP1-beta chromodomain-methylated histone interaction inhibition | AlphaScreen HP1-beta / biotin-H3K9me3 peptide binding | Potency, µM (titrated, usually from 114 µM), inactives show top-dose activity change, negative = inhibition, most hits filed as inhibitors | 0.56% of 390,000 active; note: nearly all actives have a fitted effect of over 70% in size
Target sequence (P83916 whole entry, looked up): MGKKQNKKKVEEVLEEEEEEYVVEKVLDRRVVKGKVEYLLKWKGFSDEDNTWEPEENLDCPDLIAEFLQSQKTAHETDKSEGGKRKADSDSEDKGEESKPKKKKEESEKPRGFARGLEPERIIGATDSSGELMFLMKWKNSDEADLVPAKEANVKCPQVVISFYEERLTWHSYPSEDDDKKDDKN
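AlphaScreen: HP1-beta (50 nM) preformed 30 min with biotin-H3(1-18)K9me3 peptide (50 nM) in PBS pH 7.4, 0.01% Tween-20. Compound added for 30 min at RT, then streptavidin donor/nickel chelate acceptor beads (10 ug/mL) for 30 min.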
JMJD2A Tudor inh = blocks the human JMJD2A Tudor domain. O75164. AlphaScreen JMJD2A-Tudor / H3K4me3 peptide binding. Potency, µM (top dose mostly 114 µM), for inactives: at the highest dose activity change, negative = inhibition, hits mostly inhibitors. 4.4% of 390,000 active; note: % is set by controls: 0 for no effect and ±100 for the full control effect; nearly all actives have a fitted effect of over 50% in size
ALOX12 inh = blocks human arachidonate 12S-lipoxygenase; P18054; Potency, µM (titrated, usually from 108 µM), without a hit: at the top dose activity change, negative = inhibition, usual class: inhibitors; purified 12hLO, xylenol orange hydroperoxide absorbance; AID 1671190; 1.1% of 580,000 active; note: % is set by controls: 0 for no effect and ±100 for the full control effect
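Purified human 12hLO (150 nM final) in 25 mM Hepes, 0.01% Triton X-100, pH 7.0 was preincubated 15 min at room temperature with compound. Then 40 uM arachidonic acid was added, 30 min. Hydroperoxide was read by Fe-XO absorbance ratio 573/405 nm.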
Sfp inh = blocks B. subtilis Sfp PPTase activity; Potency, µM, for the others: largest response in the series, negative = inhibition, actives largely listed as inhibitors; 3.5% of 310,000 active; Biochemical Sfp PPTase activity, qHTS; AID 1490;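 note: the enzyme is Sfp with the accession as filed and its product quenches rhodamine fluorescence; 0% = enzyme reaction without inhibitor and -100% = no enzyme wells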
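With Hepes-Na pH 7.6 buffer containing 10 mM MgCl2, Sfp (15 nM) modified BHQ-2-YbbR (12.5 uM) using rhodamine-CoA (5 uM). Two reads 30 minutes apart at 525/598 nm yielded each well's rate.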
G9a block = G9a (human) methyltransferase inhibition; G9a H3K9 monomethylation, AlphaScreen, 2 h; Q96KQ7; 8.8% of 350,000 active; Potency, µM (highest dose often 102 µM), for the others: at the highest dose activity, negative = inhibition, most hits filed as inhibitors; note: % is set by controls: 0 for no effect and ±100 for the full control effect; nearly all actives have a fitted effect of over 75% in size
Target sequence (Q96KQ7 913-1193 limits assumed): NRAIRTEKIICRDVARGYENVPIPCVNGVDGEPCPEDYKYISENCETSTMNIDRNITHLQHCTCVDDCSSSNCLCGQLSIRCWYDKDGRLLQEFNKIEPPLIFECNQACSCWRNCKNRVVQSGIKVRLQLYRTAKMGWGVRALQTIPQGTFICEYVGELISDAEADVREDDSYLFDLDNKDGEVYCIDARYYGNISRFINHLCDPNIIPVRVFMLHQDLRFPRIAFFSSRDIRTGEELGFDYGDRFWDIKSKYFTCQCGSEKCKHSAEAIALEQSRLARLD
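AlphaScreen detection with an anti-monomethyl H3K9 antibody quantified product after a 2 h room-temperature reaction containing 500 nM biotinylated H3K9 peptide, 20 µM SAM and 20 nM enzyme, which had been preincubated 15 min with compound.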
Starred values were filed as active, the others as inactive; ? = inconclusive; . = no result shown; ! = not active in a repeat; [ ] = dose if it differs, or a comment. Calls come from the whole dose curve; as a rule, active = well fitted curve in the direction sought with a large enough effect; inconclusive = small, poorly fitted or top-dose-only effect, or another doubt; inactive = no such curve, though single readings can be large; an effect the other way counts as inactive or inconclusive. Potency is the fitted concentration of half-maximal effect.

SMILES	BAZ2B block	HP1b chromo inh	JMJD2A Tudor inh	ALOX12 inh	Sfp inh	G9a block
CCCCCCCCCCCC(=O)OCC	.	.	.	-8%[176 µM]	.	.
Cc1nn(Cc2ccc(C(=O)Nc3ccccc3F)cc2)c(C)c1Cl	6%	49%	4%	-29%	?	45µM*
CNC(=O)c1ccc(OCc2nc(C(C)C)no2)cc1	.	.	.	-3%	.	.
COC(=O)CNC(=O)c1cc(-c2ccccc2Cl)nc2ccc(Br)cc12	.	.	.	-14%	.	.
COC(=O)c1cc2oc(C)cc2n1CC(=O)N1CCCc2ccccc21	89µM*	-20%	?	?	56µM*	?
COc1cccc(/C(C)=N/NC(=O)C2CC2)c1	.	.	.	69%	.	.
CCOC(=O)C(CC)Sc1ccc2nnc(-c3cccnc3)n2n1 (centres undefined)	-10%	48%	-21%	0%	-4%	?
COC(=O)CCC1(C(=O)OC)c2ccccc2-c2ccccc21	.	.	.	-14%	.	.
CSCCC(NC(=O)c1ccccc1)C(=O)Nc1ccc(C)cc1 (centres undefined)	-14%	27%	-20%	-9%	0%	-1%[59 µM]
CCOc1ccccc1NC(=O)N1CCC(c2nc3ccccc3[nH]2)CC1	-7%	14%	-14%	7%	11%	-44%[12.7 µM]
Nc1nc2c(c(NC3CC3)n1)CCN(C(=O)CCCn1cncn1)CC2	.	.	.	39%	.	.
CCN1C(=O)N[C@@H](c2cccc(C(F)(F)F)c2)C(C(=O)OC)=C1C	.	35%	-11%	-40%	1%	.
NS(=O)(=O)c1ccc(NC(=S)NC(=O)C2CCCCC2)cc1	-35%	24%	-21%	?	19%	?
Cc1ccc(C2NC(=O)N(CC(=O)Nc3ccc(Br)cc3F)C3=C2C(=O)OC3)cc1 (centres undefined)	.	.	.	8.9µM*	.	.
N#CC1=C(S)N(c2ccc(F)cc2)C(c2cccs2)NC1=O (centres undefined)	5%	38%	-20%[57.1 µM]	?	56µM*	16µM*
C/C(=N\Nc1ccccc1Cl)c1ccc(-n2ccnc2)cc1	50µM*	?	56µM*	?	-18%	10µM*
CCC(C)Nc1nc(N)c([N+](=O)[O-])c(Nc2cc(OC)ccc2OC)n1 (centres undefined)	18µM*	?	40µM*	0%	-12%	?
CCc1ccc2c(c1)C(NC(C)=O)C(=O)N2CC (centres undefined)	5%	57%	-16%	0%	56µM*	?
CSc1ccccc1C(=O)N1CCCC(CCC(=O)NCc2ccc(F)c(F)c2)C1 (centres undefined)	-19%	27%	-12%	6%	9%	1%
Cc1cccc(C(=O)NCC(O)c2ccccc2)c1 (centres undefined)	.	.	.	-5%	.	.
Cc1c(C(=O)O)c(O)cc2c1C(=O)c1c(O)c([C@H]3O[C@H](CO)[C@@H](O)[C@H](O)[C@H]3O)c(O)c(O)c1C2=O	.	.	.	.	?	7.1µM*
Cc1ccc(C(=O)n2nc(-c3ccco3)nc2N)cc1	3%	43%	-9%	50%	-7%	6%[59 µM]
OC(C#CCN1CCC(c2ccccc2)C1)(c1ccccc1)C1CCCCC1 (centres undefined)	.	.	.	0.89µM*	.	.
CN(CC(=O)Nc1c(Cl)cccc1Cl)C(=O)c1cccc(-n2cccc2)c1	35µM*	32µM*	14µM*	-21%	.	3%[0.501 µM]
Cc1cc(C)cc(N2C(=O)c3nccnc3C2=O)c1	1%	23%	1%	-25%	9%	-2%
SMILES	BAZ2B block	HP1b chromo inh	JMJD2A Tudor inh	ALOX12 inh	Sfp inh	G9a block
CC1=C[C@@H](CNC(=O)c2ccccc2)[C@H](C(C)C)C[C@H]1CC(=O)N1CCCC1	.	.	.	11%[176 µM]	.	.
COCCn1c(=O)[nH]c(=O)c2c1nc(-c1ccc(-c3ccc(Cl)cc3[N+](=O)[O-])o1)n2Cc1ccccc1	?	?	?	-21%	?	8.9µM*
CN(C)c1ccc(NC(=O)CSc2nc(C3CC3)nc3ccccc23)cc1	-11%	-5%	?	?	-22%	4.5µM*
CN(Cc1ccccc1)C1CCN(Cc2ccccc2[N+](=O)[O-])CC1	20µM*	?	11µM*	?	79µM*	18µM*
Cc1cc(Cl)c(S(=O)(=O)NC2CCCCC2)cc1OCC(=O)Nc1nncs1	-18%	17%	-3%	-26%	-3%	18µM*
Cc1nc2cc(NC(=O)C3COc4ccccc4O3)ccc2s1 (centres undefined)	-28%	5%	-16%	18%	-2%	50µM*
O=C(N=C1N=C2C=CC(Br)=CN2Cc2ccccc21)c1ccc([N+](=O)[O-])cc1[N+](=O)[O-]	-23%	-9%[57 µM]	?	-20%	0%	50µM*
COc1ccccc1OCC(=O)Nc1cc(-c2ccc(Cl)cc2)no1	.	.	.	-2%	.	.
Cc1cccc(Cn2c(N3CCN(C(=O)c4ccco4)CC3)nc3c2c(=O)n(C)c(=O)n3C)c1	.	.	.	-28%	.	.
N#Cc1ccc(CSc2nnnn2-c2ccccc2)cc1	.	.	.	-18%	.	.
Cc1c([N+](=O)[O-])cc(N2C(=O)C=CC2=O)cc1[N+](=O)[O-]	.	35µM*	22µM*	.	.	.
O=C(Nc1ccc(NC(=O)C2CCCCC2)nc1)c1ccccn1	?	17%	?	-2%	-12%	28µM*
CC(C)c1ccc2oc(-c3ccc(N)cc3O)nc2c1	.	.	.	35µM*	.	.
CCC(CO)NCC#Cc1ccccc1 (centres undefined)	-34%	24%	-17%	-4%	7%	56µM*
Cc1cc(C)n(-c2nc(C)c(C)c(=O)n2CC(=O)Nc2ccc(OC(F)(F)F)cc2)n1	2%	60%	-9%	-3%	.	0%[59 µM]
COc1cc(C(CC(=O)N2CCCC2)c2c(OC)cc(OC)c3c(-c4ccccc4)cc(=O)oc23)cc(OC)c1OC (centres undefined)	50µM*	-13%	56µM*	?	-25%	7%[12.7 µM]
CCc1ccc(OCC(=O)Nc2ccc3oc(-c4ccccc4F)nc3c2)c(-n2cnnc2)c1	.	.	.	-8%	.	.
C=CCN(CC=C)CC(O)CN(c1cc([N+](=O)[O-])ccc1OC)S(=O)(=O)c1ccccc1 (centres undefined)	-2%	3%	-24%	1%	79µM*	25%[59 µM]
CCCCCn1nc(C(=O)OCc2ccc(C(=O)OC)cc2)c2ccccc2c1=O	.	.	.	9%	.	.
CC(C)CC(=O)Nc1nc2c(s1)C(=O)CC(C)(C)C2	.	.	.	-8%	.	.
C=CCC1CCCC(=O)N2CC[C@H](O)C12 (some centres undefined)	-5%	9%	-25%	-22%	22%	79µM*!
Cc1ccccc1N(CC(=O)NCCN1CCOCC1)S(=O)(=O)c1ccccc1	.	.	.	-5%	.	.
